Inconclusive results are not listed. Entries that show only a call come without a potency. Unmarked numbers belong to inactive results. Active and inactive are the calls of the source. Calls come from the whole dose curve; as a rule, active = well fitted activation curve with a large enough effect; inconclusive = small, poorly fitted or top-dose-only effect; inactive = flat fitted curve, though single readings scatter.
test: Primary redox qHTS assay for identification of artifact compounds. (AID 1845223); settings: Amplex Red/HRP redox cycling with DTT, fluorescence; series mostly up to 53.8 µM
In short: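 Amplex Red (25 uM) and HRP (250 mU/mL) in HBSS, with compounds for 15 min, then 250 uM DTT for 30 min, room temperature, dark. Fluorescence 525/598 nm read; normalized to DMSO and 10 uM DA3003; Hill fit.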

Structure (SMILES)	Potency	redox activity (% of DA3003)
CC(C)c1ccc2c(c1)[C@H](O)CC1[C@@](C)(C(=O)O)CCC[C@]21C (some centres undefined)	inactive	–
C=C1CCC2C(C)(C)CCC[C@]2(C)[C@H]1CC/C(C)=C/C(=O)O (some centres undefined)	inactive	–
CC(C)(Oc1ccc(-c2nc3cc(Cl)ccc3s2)cc1)C(=O)O	inactive	–
O=C(O)c1ccnc2cc(C(OCC3CCC(F)(F)CC3)c3ccccc3Cl)[nH]c12 (centres undefined)	inactive	–
C=C(C)C1CCC2(C(=O)OC3OC(COC4OC(CO)C(O)C(O)C4O)C(OC4OC(C)C(O)C(O)C4O)C(O)C3O)CCC3(C(=O)O)C(CCC4C5(C)CCC(=O)C(C)(C)C5CCC43C)C12 (centres undefined)	–	7.53% [at 11.5 µM]
COC(=O)[C@]1(C)CCC[C@@]2(C)[C@@H]3CC[C@@H]4C[C@@]3(CC[C@@H]21)C[C@H]4C(=O)O	inactive	–
CC(O)C(=O)/C=C/C=C/C(=O)OC1C=C2COC(=O)C2(O)C2(C)CCCC(C)(C)C12 (centres undefined)	inactive	–
COc1cc(O)c(C(=O)O)c(CCc2ccccc2)c1	inactive	–
O=C1C[C@@]2(C(=O)N1)C(=O)N(Cc1ccc(Br)cc1F)C(=O)c1cccn12	inactive	–
CC(C(=O)Nc1cc(C#N)ccc1CCCC(=O)O)c1ccc(F)c2ccccc12 (centres undefined)	inactive	–
CN(C)C(=O)C(O)C(Cc1ccccc1)NC(=O)c1cc2cc(Cl)ccc2[nH]1 (centres undefined)	inactive	–
CC1=C2CC3C(CCC3(C)O)C(C)(O)CC2OC1=O (centres undefined)	inactive	–
O=C(Cn1c2ccccc2c2nc3n(c(=O)c21)CCS3)N1CCCC1	inactive	–
COc1ccc(/C=C/C(=O)N2CCCC2)cc1	inactive	–
COC(=O)c1ccccc1O[C@@H]1O[C@H](CO[C@@H]2OC[C@@H](O)[C@H](O)[C@H]2O)[C@@H](O)[C@H](O)[C@H]1O	inactive	–
O=C(N[C@H](Cc1ccccc1)C(=O)O)c1sc2cc(F)ccc2c1Cl	inactive	–
Cn1nccc1-c1ccccc1Oc1ccc(S(=O)(=O)Nc2nccs2)cc1C#N	inactive	–
COc1ccc(NC(=O)c2ccc(-c3ccc(C(N)=O)cc3C)cc2)cc1N1CCN(C)CC1	inactive	–
O=C(O)[C@H](Cc1ccccc1)Oc1ccc(-c2ccccc2)cc1	inactive	–

Source: PubChem BioAssay (NCATS)
